PubChem BioAssay (NCI)
About 79,000 compounds went through this panel and 15% of them were active in at least one assay; those are over-represented in the sample as a whole. Values without a mark were called inactive. The source made the active and inactive calls. No stated cut-off is given here; in the data, active means growth inhibition above about 70%; inactive means the rest.

What was measured:
[1] = NCI Yeast Anticancer Drug Screen. Data for the mec2-1 strain (AID 157); conditions: S. cerevisiae mec2-1 strain, hits give high values
Method in brief: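 Mutant yeast (mec2-1) grown with compound; growth inhibition relative to vehicle control reported.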

[2] = NCI Yeast Anticancer Drug Screen. Data for the rad14 strain (AID 159);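 further: 0% = growth of vehicle-treated control cultures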; conditions: S. cerevisiae rad14 strain growth inhibition, hits give high values
Method in brief: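 Growth inhibition vs vehicle controls; genetically altered yeast strain (DNA damage repair defect) treated with test compounds.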

[3] = NCI Yeast Anticancer Drug Screen. Data for the sgs1 mgt1 strain (AID 161);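 further: 0% = growth of cultures given vehicle only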; conditions: S. cerevisiae sgs1 mgt1 strain, hits give high values
Method in brief: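 Growth of a repair-deficient yeast mutant was monitored after compound treatment and expressed as inhibition relative to vehicle-treated cultures.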

[4] = NCI Yeast Anticancer Drug Screen. Data for the CLN2oe strain (AID 163);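 further: 0% = growth of vehicle-only control cultures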; conditions: S. cerevisiae CLN2oe strain, hits give high values
Method in brief: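 Compounds are applied to yeast harbouring a defined cell-cycle control change; reduced growth compared with vehicle-treated controls gives the value.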

[5] = NCI Yeast Anticancer Drug Screen. Data for the cln2 rad14 strain (AID 165);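 further: 0% = growth equal to vehicle treated cultures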; conditions: S. cerevisiae cln2 rad14 strain, hits give high values
Method in brief: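 Readout is yeast growth inhibition versus vehicle-treated controls, using a strain with cln2 and rad14 alterations exposed to compound.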

[6] = NCI Yeast Anticancer Drug Screen. Data for the bub3 strain (AID 167); conditions: S. cerevisiae bub3 mutant strain, hits give high values
Method in brief: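 Readout: yeast growth inhibition, expressed relative to vehicle-only wells. The test organism is a mutant strain from a panel with lesions in DNA repair or checkpoint genes.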

[7] = NCI Yeast Anticancer Drug Screen. Data for the mlh1 strain (AID 171);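 further: 0% = growth of vehicle-treated control cultures of the same strain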; conditions: S. cerevisiae mlh1 strain growth inhibition, hits give high values
Method in brief: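 Measured: yeast growth. Reference: vehicle-treated controls. Organism: strain with a defined alteration affecting DNA damage repair or cell cycle control, treated with compound.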

[8] = NCI Yeast Anticancer Drug Screen. Data for the sgs1 strain (AID 173);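 further: 0% = growth of vehicle-only control cultures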; conditions: S. cerevisiae sgs1 mutant, hits give high values
Method in brief: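 Each compound was added to cultures of the altered yeast strain. Growth was recorded, and inhibition was derived by comparison with vehicle controls.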

[9] = NCI Yeast Anticancer Drug Screen. Data for the mlh1 rad18 strain (AID 175); conditions: S. cerevisiae mlh1 rad18 strain growth inhibition, hits give high values
Method in brief: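 Genetically defined yeast (DNA repair-deficient) exposed to compounds; growth inhibition determined relative to vehicle.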

[10] = NCI Yeast Anticancer Drug Screen. Data for the rad18 strain (AID 177); conditions: S. cerevisiae rad18 mutant growth inhibition, hits give high values
Method in brief: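 Vehicle-treated cultures served as the baseline for scoring compound-induced growth inhibition in DNA-repair-mutant yeast.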

[11] = NCI Yeast Anticancer Drug Screen. Data for the rad52 strain (AID 147);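 further: 0% = growth of vehicle-treated control cultures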; conditions: S. cerevisiae rad52 mutant growth inhibition, hits give high values
Method in brief: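 The repair-mutant yeast strain was incubated with compounds, then growth was read and inhibition derived relative to vehicle.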

[12] = NCI Yeast Anticancer Drug Screen. Data for the wt1 strain (AID 149);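 further: 0% = growth of vehicle-treated wt1 cultures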; conditions: S. cerevisiae wt1 strain (SPY 50644) growth inhibition, hits give high values
Method in brief: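 Growth inhibition read against vehicle controls after compound exposure of the wt1 yeast strain.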

[13] = NCI Yeast Anticancer Drug Screen. Data for the rad50EPP+ strain (AID 151);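 further: 0% = growth of vehicle-treated control cultures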; conditions: S. cerevisiae rad50 mutant strain, hits give high values
Method in brief: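 Vehicle-normalised growth inhibition; rad50EPP+ yeast strain, altered in DNA damage repair, compound-treated.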

[14] = NCI Yeast Anticancer Drug Screen. Data for the rad50 strain (AID 155);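 further: 0% = growth of vehicle-only cultures of the same strain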; conditions: S. cerevisiae rad50 strain growth inhibition, hits give high values
Method in brief: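 Readout: growth inhibition relative to vehicle-treated cultures. Compound exposure was carried out in a genetically defined yeast strain deficient in DNA damage repair.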

[15] = NCI Yeast Anticancer Drug Screen. Data for the wt2 strain (AID 169);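 further: 0% = growth of vehicle-treated yeast cultures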; conditions: S. cerevisiae wt2 strain growth inhibition, hits give high values
Method in brief: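 Against vehicle-treated controls, the growth of yeast exposed to each compound was compared, and the inhibition was recorded.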

[16] = at 5.0 µM (retest, dose inferred, filed as 0.5)
[17] = at 50.0 µM (retest, dose inferred, filed as 5.0)

In the case of `COc1ccc(S(=O)(=O)N/N=C\c2cc([N+](=O)[O-])cc(I)c2O)c(OC)c1OC`, the growth inhibition ([1]; at 100.0 µM) is reported as 83% (active), the growth inhibition ([2]; at 1.2 µM) is reported as -3% and the growth inhibition ([2]; at 3.7 µM) is reported as 4%. The growth inhibition ([2]; at 11.0 µM) was 13%, the growth inhibition ([2]; at 33.0 µM) was 39% and the growth inhibition ([2]; at 100.0 µM) was 96% (active). The growth inhibition [3, 16] was 13%, the growth inhibition [3, 17] was 74% (active) and the growth inhibition ([3]; at 50.0 µM) was 88.3% (active). The growth inhibition ([4]; at 1.2 µM) was -6%, the growth inhibition ([4]; at 3.7 µM) was -10% and the growth inhibition ([4]; at 11.0 µM) was -8%. The growth inhibition ([4]; at 33.0 µM) was 18%, the growth inhibition ([4]; at 100.0 µM) was 93% (active) and the growth inhibition [5, 16] was -8%. It also gave a growth inhibition [5, 17] of 46%, a growth inhibition ([5]; at 50.0 µM) of 11.1% and a growth inhibition ([6]; at 1.2 µM) of -13%. The growth inhibition ([6]; at 3.7 µM) was -15%, the growth inhibition [6, 16] was 1% and the growth inhibition ([6]; at 11.0 µM) was -5%. The growth inhibition ([6]; at 33.0 µM) was 15%, the growth inhibition [6, 17] was 68% and the growth inhibition ([6]; at 50.0 µM) was 25.8%. The growth inhibition ([6]; at 100.0 µM) was 86% (active), the growth inhibition ([7]; at 1.2 µM) was 0% and the growth inhibition ([7]; at 3.7 µM) was -8%. For the same compound, the growth inhibition ([7]; at 11.0 µM) was 0%, the growth inhibition ([7]; at 33.0 µM) was 29% and the growth inhibition ([7]; at 100.0 µM) was 88% (active). The growth inhibition ([8]; at 1.2 µM) was -5%, the growth inhibition ([8]; at 3.7 µM) was -8% and the growth inhibition ([8]; at 11.0 µM) was 9%. For the same compound, the growth inhibition ([8]; at 33.0 µM) was 45%, the growth inhibition ([8]; at 100.0 µM) was 97% (active) and the growth inhibition [9, 16] was 15%. For the same compound, the growth inhibition [9, 17] was 73% (active), the growth inhibition ([9]; at 50.0 µM) was 85.5% (active) and the growth inhibition ([10]; at 1.2 µM) was -1%. The growth inhibition ([10]; at 3.7 µM) was 0%, the growth inhibition ([10]; at 11.0 µM) was 13% and the growth inhibition ([10]; at 33.0 µM) was 37%. The growth inhibition ([10]; at 100.0 µM) was 93% (active).
`CN[C@@H]1C[C@H]2O[C@@](C)([C@@H]1OC)n1c3ccccc3c3c4c(c5c6ccccc6n2c5c31)C(=O)N[C@@H]4O` gave a growth inhibition ([11]; at 1.2 µM) of 11%, a growth inhibition ([11]; at 3.7 µM) of 35% and a growth inhibition ([11]; at 11.0 µM) of 22%. The growth inhibition ([11]; at 33.0 µM) was 24%, the growth inhibition ([11]; at 100.0 µM) was 38% and the growth inhibition ([12]; at 1.2 µM) was -24%. The growth inhibition ([12]; at 3.7 µM) was 16%, the growth inhibition ([12]; at 11.0 µM) was 15% and the growth inhibition ([12]; at 33.0 µM) was 7%. The growth inhibition ([12]; at 100.0 µM) was 8%, the growth inhibition ([13]; at 1.2 µM) was -23% and the growth inhibition ([13]; at 3.7 µM) was -18%. The growth inhibition ([13]; at 11.0 µM) was -9%, the growth inhibition ([13]; at 33.0 µM) was -11% and the growth inhibition ([13]; at 100.0 µM) was 21%. It also gave a growth inhibition ([14]; at 1.2 µM) of -34%, a growth inhibition ([14]; at 3.7 µM) of -41% and a growth inhibition [14, 16] of -17%. The growth inhibition ([14]; at 11.0 µM) was -23%, the growth inhibition ([14]; at 33.0 µM) was -33% and the growth inhibition [14, 17] was 6%. It also gave a growth inhibition ([14]; at 50.0 µM) of 50.4%, a growth inhibition ([14]; at 100.0 µM) of 2% and a growth inhibition ([1]; at 1.2 µM) of -53%. It also gave a growth inhibition ([1]; at 3.7 µM) of -44%, a growth inhibition [1, 16] of -9% and a growth inhibition ([1]; at 11.0 µM) of -36%. For the same compound, the growth inhibition ([1]; at 33.0 µM) was -9%, the growth inhibition [1, 17] was 30% and the growth inhibition ([1]; at 50.0 µM) was 35%. For the same compound, the growth inhibition ([1]; at 100.0 µM) was 19%, the growth inhibition ([2]; at 1.2 µM) was -31% and the growth inhibition ([2]; at 3.7 µM) was -34%. The growth inhibition ([2]; at 11.0 µM) was -31%, the growth inhibition ([2]; at 33.0 µM) was -9% and the growth inhibition ([2]; at 100.0 µM) was 67%. It also gave a growth inhibition [3, 16] of -1%, a growth inhibition [3, 17] of 24% and a growth inhibition ([3]; at 50.0 µM) of 16.4%. For the same compound, the growth inhibition ([4]; at 1.2 µM) was -8%, the growth inhibition ([4]; at 3.7 µM) was -8% and the growth inhibition ([4]; at 11.0 µM) was 5%. For the same compound, the growth inhibition ([4]; at 33.0 µM) was 12%, the growth inhibition ([4]; at 100.0 µM) was 20% and the growth inhibition [5, 16] was 13%. For the same compound, the growth inhibition [5, 17] was 38%, the growth inhibition ([5]; at 50.0 µM) was 22.4% and the growth inhibition ([6]; at 1.2 µM) was -11%. The growth inhibition ([6]; at 3.7 µM) was -10%, the growth inhibition [6, 16] was 30% and the growth inhibition ([6]; at 11.0 µM) was 13%. For the same compound, the growth inhibition ([6]; at 33.0 µM) was 32%, the growth inhibition [6, 17] was 83% (active) and the growth inhibition ([6]; at 50.0 µM) was 74.5% (active). For the same compound, the growth inhibition ([6]; at 100.0 µM) was 74% (active), the growth inhibition ([15]; at 1.2 µM) was -36% and the growth inhibition ([15]; at 3.7 µM) was -16%. For the same compound, the growth inhibition ([15]; at 11.0 µM) was 15%, the growth inhibition ([15]; at 33.0 µM) was -21% and the growth inhibition ([15]; at 100.0 µM) was 21%. For the same compound, the growth inhibition ([7]; at 1.2 µM) was -20%, the growth inhibition ([7]; at 3.7 µM) was -12% and the growth inhibition ([7]; at 11.0 µM) was -16%. The growth inhibition ([7]; at 33.0 µM) was 0%, the growth inhibition ([7]; at 100.0 µM) was -7% and the growth inhibition ([8]; at 1.2 µM) was -1%. The growth inhibition ([8]; at 3.7 µM) was -5%, the growth inhibition ([8]; at 11.0 µM) was 1% and the growth inhibition ([8]; at 33.0 µM) was 8%. The growth inhibition ([8]; at 100.0 µM) was 43%, the growth inhibition [9, 16] was 2% and the growth inhibition [9, 17] was 31%. It also gave a growth inhibition ([9]; at 50.0 µM) of 25.7%, a growth inhibition ([10]; at 1.2 µM) of -8% and a growth inhibition ([10]; at 3.7 µM) of -7%. It also gave a growth inhibition ([10]; at 11.0 µM) of -3%, a growth inhibition ([10]; at 33.0 µM) of 10% and a growth inhibition ([10]; at 100.0 µM) of 25%.
